The structures appear in SMILES notation. This is part of a sample that, as a whole, favours compounds with a hit. Of some 83,000 tested, about 20% had one in any assay.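 Method: cells in 96-well plates; compound added at one concentration; 48 h incubation; percent growth measured; values under 10 scored active.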 A number with no mark means an inactive call. Calls of active or inactive are those of the source.

The text below walks through data of PubChem BioAssay (NCI).

In this experiment the test system is RPMI-8226 leukemia. The experiment is described as follows: NCI-60 one-dose screen, 48 h (100 = growth as untreated, 0 = no growth, -100 = all killed). To be noted: 10 µM unless noted. The method, then:
Growth inhibition of the RPMI-8226 human tumor cell line is measured as a screen for anti-cancer activity. Cells are grown in 96 well plates and exposed to the test compound for 48 hours. Compounds are tested at a single concentration, which is 10^-5 M for most compounds. The reported endpoint is percent growth (GI% or GIPRCNT), where numbers from 0 - 100% represent growth inhibition, and numbers from -100% - 0 represent cell death. For example, a value of 40 represents 60% growth inhibition. A value of 0 means no net growth occurred over the course of the experiment. A value of -40 indicates 40% of cells at the beginning of the experiment died by the end of the experiment. A value of -100 means all cells are dead at the end of the experiment.
NCI-60 Human Tumor Cell Lines Screen was performed using the standard one-dose NCI protocol, which is described in more detail at https://dtp.cancer.gov/discovery_development/nci-60/default.htm.
Compounds with GIPRCNT values below 10 were considered active. Activity score was based on GIPRCNT using the following formula: […]
Score is 0 for GIPRCNT values of 100 or above, 50 for GIPRCNT values of 0, and 100 for GIPRCNT values of -100.
`CC(=O)C1C(=O)C(=O)N(c2cccc([N+](=O)[O-])c2)C1=O` (stereo not given): the growth is 107%.
As for `O=C(O)C1CCCN1C(=O)OCc1ccccc1` (stereo not given), the growth was 112%.
To `COc1ccc(-c2csc(NC(=O)Nc3nc(-c4ccc(OC)cc4)cs3)n2)cc1` belongs 69.5%; to `COC(c1ccc2c(c1)OCO2)C(C)Br` (stereo not given), 93.5%.
As for `Cc1cc2c(C(C)C)c(O)c(O)c(C=Nc3ccccc3[N+](=O)[O-])c2c(O)c1-c1c(C)cc2c(C(C)C)c(O)c(O)c(C=Nc3ccccc3[N+](=O)[O-])c2c1O`, the growth is 61.5%.
To `CCOc1ccc2c(c1)c(C)cc(C)[n+]2CC` belongs 52.1%; to `CN(C)Cc1ccccn1`, 90.9%; to `Cc1cc2c3ccc(C)[n+](C)c3ccc2n1C`, 21.2%.
The same measure for `CC(=O)NNC(=S)/N=C\C(C(=O)c1ccccc1)=C(/O)c1ccccc1`: 104%; for `CCOc1ccncc1[N+](=O)[O-]`: 112%.
To `CCOC(=O)CO` belongs 110%; to `C1Cc2onc(-c3noc4c3CCC4)c2C1`, 113%.
Take `CCNc1ccc2ccccc2c1N=Nc1ccc(N=Nc2ccccc2)cc1`: the growth was 95.9%.
The same measure for `O=[N+]([O-])c1c(O)c(CNCCCO)cc(CNCCCO)c1O`: 116%; for `COC1CC(OC(=O)c2ccc([N+](=O)[O-])cc2)C(COC(=O)c2ccc([N+](=O)[O-])cc2)O1` (stereo not given): 101%.
The same measure for `S=C=Nc1ccc2ccccc2c1`: 103%; for `Cc1ccc(C)c2c1CCC2=O`: 84.1%.
Turning to `CC(O)C(F)(F)C(F)(F)C(F)(F)F` (stereo not given), the growth was 128%.
The same measure for `O=C(Nc1ccc([N+](=O)[O-])cc1)C(=O)Nc1ccc([N+](=O)[O-])cc1`: 105%.
To `CC1(c2ccccc2)CO1` (stereo not given) belongs 103%.
The same measure for `CC(=O)OCC1CCC(COC(C)=O)CC1` (stereo not given): 103%; for `C=COC(=O)C(C)(C)C`: 99.2%.
In the case of `Nc1ncnc(Nc2ccccc2)n1`, the growth was 96.7%.
The same measure for `COC(=O)Cc1cc(COC(C)=O)ccc1C`: 110%; for `CN(C(=S)S(=O)(=O)C12CC3CC(CC(C3)C1)C2)c1ccccc1`: 83.9%; for `C1CCc2onc(-c3noc4c3CCCCC4)c2CC1`: 111%.
The same measure for `CCCCCC(=O)OCCC1CCCCC1`: 103%.
The same measure for `COc1cc(CC#N)c([N+](=O)[O-])cc1OC`: 109%.
`Nc1cc2ccccc2c(O)c1O`: the growth is 12.7%.
To `Clc1ncnc2nc[nH]c12` belongs 88.8%.
To `CCOC(=O)c1ccc(Nc2sc(C(=O)c3ccc(Br)cc3)c(N)c2C#N)cc1` belongs 18.7%; to `COc1cccc(N=CNc2cccc(OC)c2)c1`, 92%.
The same measure for `CC(=O)NC(CCc1ccc(Cl)c(Cl)c1)c1cccc(O)c(=O)c1` (stereo not given): 13.9%; for `C/C(O)=C(/C=N/C(=S)Nc1ccccc1)C(=O)Nc1ccccc1C`: 103%; for `c1ccc(-c2ccc3ccccc3c2)cc1`: 104%.
Regarding `Cc1cc(Nc2ccc3c(c2)OCO3)c2cc3c(cc2n1)OCO3`, the growth was -19.9% (active).
The same measure for `Nc1ncnc2c1ncn2C1OC(CO)C2OC21` (stereo not given): 103%; for `CCN(C(=O)Nc1ccccc1Cl)c1ccccc1`: 107%.
As for `CCCCNc1ccc(-c2ccc(NCCCC)cc2)cc1`, the growth is 61.8%.
To `O=C(CCl)Nc1ccccc1SCc1cc(Cl)cc2c1OCOC2` belongs 94%.
